Sampled rows, rich in hits. Any-hit rate of the full collection: about 5.4%.
A3G deaminase – APOBEC3G (human) deaminase inhibition; Q9HC16; recombinant A3G, ssDNA deamination FAM/TAMRA fluorescence; inhibition, % at 20 µM; actives 0.28% (n = 330,000); AID 493012;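 active means inhibition of at least 40% at 20 µM, with no more than 30% in the related APOBEC3A deaminase screen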;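 further: plate controls were DMSO wells with A3G for no effect and wells lacking A3G enzyme for full effect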
Target sequence (Q9HC16 whole entry, looked up): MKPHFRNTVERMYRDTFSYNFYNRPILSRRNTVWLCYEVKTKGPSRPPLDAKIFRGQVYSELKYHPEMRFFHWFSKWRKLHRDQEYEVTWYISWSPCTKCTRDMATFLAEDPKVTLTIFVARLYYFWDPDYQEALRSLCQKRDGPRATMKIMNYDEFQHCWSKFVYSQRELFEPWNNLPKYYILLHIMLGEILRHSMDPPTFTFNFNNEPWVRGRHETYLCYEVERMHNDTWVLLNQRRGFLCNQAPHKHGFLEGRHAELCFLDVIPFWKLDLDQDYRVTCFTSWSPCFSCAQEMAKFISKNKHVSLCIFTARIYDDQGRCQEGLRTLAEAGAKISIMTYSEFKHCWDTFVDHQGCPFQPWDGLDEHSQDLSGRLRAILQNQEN
aDG glyco up – alpha-DG glycosylation activation; Pro5-aDG cells, alpha-DG glycosylation AlphaScreen (IIH6); 0% Pro5, 100% B10-LARGE cell signal; activation, % at 10 µM; actives 0.22% (n = 360,000); AID 624168;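 active means activation of at least 8% versus controls, or a plate z-score of at least 8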;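 further: Pro5 are CHO cells carrying HIG-tagged alpha-DG that lacks glycosylation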
rCAG binder – r(CAG) repeat RNA binding; TO-PRO-1 dye displacement fluorescence; inhibition, % at 3 µM; actives 1.3% (n = 370,000); AID 651821;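 active means inhibition above the plate cutoff, the mean of all test compounds on that plate plus 3 SD, cut at about 35% in these data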;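 further: 0% = DMSO alone and 100% = 100 µM mitoxantrone as full dye displacement; higher means more dye released from RNA so lower well fluorescence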
ALR inh – human ALR oxidase inhibition via reduced H2O2; P55789; purified ALR, DTT oxidation, H2O2 HRP-luminol luminescence; inhibition, % (test concentration not listed); actives 3.8% (n = 290,000);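 active means mean replicate inhibition above about 79%, with every replicate also reaching it, limit read from the data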
PHOSPHO1 block – inhibitors of human PHOSPHO1 phosphatase. Q8TCT1. recombinant PHOSPHO1, absorbance phosphatase assay. inhibition, % at 13.3 µM. actives 1.1% (n = 290,000); in the data active means inhibition above about 60%
APOBEC3A inh – blocks human APOBEC3A ssDNA deamination. P31941. recombinant A3A, FAM/TAMRA ssDNA deamination fluorescence. inhibition, % at 20 µM. actives 0.41% (n = 330,000);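 active means at least 40% inhibition at 20 µM here, with at most 30% in a related deaminase screen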;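 further: plate controls were A3A with DMSO for no effect and wells lacking A3A enzyme for full effect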
Target sequence (P31941 whole entry, looked up): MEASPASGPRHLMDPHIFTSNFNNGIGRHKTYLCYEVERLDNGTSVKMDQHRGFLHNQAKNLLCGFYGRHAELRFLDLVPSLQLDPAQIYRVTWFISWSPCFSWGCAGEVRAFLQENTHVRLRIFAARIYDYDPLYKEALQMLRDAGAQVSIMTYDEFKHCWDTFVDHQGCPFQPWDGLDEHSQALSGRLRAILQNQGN
APOBEC3A confirm – APOBEC3A (human) deaminase inhibition, confirmed; actives 63% (n = 1,400); inhibition, % at 20 µM; recombinant A3A, ssDNA deaminase UDG fluorescence assay; shares compounds with APOBEC3A inh;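 active means inhibition reaching a set limit, 80% of the first screen's cutoff, at 20 µM in any replicate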;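 further: plate controls were DMSO wells with A3A for no effect and wells lacking A3A enzyme for full effect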
UDG A3A counter – inhibits UDG, flagging false APOBEC3A inhibitors. shares compounds with APOBEC3A inh. 1,000 tested, under 10 active. AID 504714. inhibition, % at 20 µM. UDG counterscreen, FAM/TAMRA uracil oligo fluorescence; call rule not given here
* = called active by the depositor; . = no result shown.

SMILES | A3G deaminase | aDG glyco up | rCAG binder | ALR inh | PHOSPHO1 block | APOBEC3A inh | APOBEC3A confirm | UDG A3A counter
Cc1ccc(-c2nn(-c3ccccc3)cc2/C=C2\SC(=S)N(CC(=O)O)C2=O)cc1 | -3 | 0 | 18 | 55 | 20 | -7 | . | .
COC(=O)C1=C(C)N(Cc2ccccc2)C(=NCCCCO)N[C@H]1c1ccccc1 | 19 | . | . | . | -52 | 52* | 75* | 6
CCOC(=O)c1[nH]c2ccc(OC)cc2c1NC(=O)CCN1CCC(C)CC1 | 14 | . | -9 | -10 | 71* | 49* | 22 | .
COc1ccc(N2CCN(C(=O)COc3ccc4ccccc4c3)CC2)cc1 | -2 | 0 | 3 | -11 | 28 | 46* | 2 | -2
Cc1cc(/C=C(/C#N)c2nc3ccccc3[nH]2)c(C)n1-c1cc(C(=O)O)cc(C(=O)O)c1 | 22 | -1 | 17 | . | 17 | 49* | 41* | -4
O=C(N[C@H](C(=O)N1CCC[C@H]1C(=O)NC1CCCC1)C1CCCCC1)c1ccc(Cl)cc1Cl | . | . | 0 | . | . | . | . | .
CC[N+](CC)(CC)CCOc1cccc(OCC[N+](CC)(CC)CC)c1OCC[N+](CC)(CC)CC | 20 | 0 | . | . | . | 75* | 92* | -3
O=C(O)c1cccc(-c2ccc(/C=C3/SC(=Nc4ccccc4)N(Cc4cccnc4)C3=O)o2)c1 | 20 | 0 | 15 | 1 | 29 | 52* | 33* | 2
CCn1cc(/C=C(\NC(=O)c2cc(OC)c(OC)c(OC)c2)C(=O)NCCCN2CCOCC2)c2ccccc21 | -4 | 0 | -6 | -3 | 65* | -8 | . | .
CCN1CCN(c2ccc(S(=O)(=O)N3CCCCC3)cc2NC(=O)c2sccc2C)CC1 | 21 | 0 | -4 | -1 | . | 69* | 64* | -3
COCCCNC(=O)C[C@H]1C[C@@]2(C(=O)OC)C(=C[C@H](COCc3ccccc3)O[C@@H]2C)N(Cc2ccc(Cl)cc2Cl)C1=O | . | . | 6 | . | . | . | . | .
C[C@@H]1CN([C@H](C)CO)C(=O)CCCn2cc(nn2)CO[C@H]1CN(C)C(=O)Oc1ccccc1 | . | . | -2 | . | . | . | . | .
CCNS(=O)(=O)c1ccc(NC(=O)c2c(-c3ccccc3)noc2C)cc1 | -4 | 0 | 0 | -9 | 1 | 2 | . | .
O=C(CCN1CCN(Cc2ccccc2)CC1)NNC(=O)c1ccc(Cl)c(Cl)c1 | . | 0 | 0 | . | . | . | . | .
CC(=O)Nc1ccc(N=Cc2c(O)c(C(=O)Nc3ccccc3)cc3ccccc23)cc1 | -4 | . | 13 | -6 | 12 | -3 | . | .
O=C(O)c1cc(-c2ccc(/C=C3\NC(=O)N(c4ccccc4)C3=O)o2)ccc1Cl | 18 | 0 | 14 | 58 | 67* | 58* | 35* | -3
CCOC(=O)C1C(=O)CC(C)(O)C(C(=O)OCC)C1c1ccc(Br)cc1 (configuration not stated) | -5 | 0 | 0 | -14 | 37 | -1 | . | .
CCN(CC)c1ccc(/C=C/c2ccc3ccc(OC)cc3[n+]2CC)cc1 | 26 | 0 | 10 | 99* | 22 | 75* | 84* | 0
COc1ccc(-c2cc(NC=O)c3ncc(-c4cccc(C(F)(F)F)c4)n3c2)cc1OC | . | 0 | 9 | . | . | . | . | .
Cc1nc2c(C(=O)N3CCOCC3)cnn2c(C)c1Cc1cccc(Cl)c1 | -4 | . | -5 | -1 | 15 | -7 | . | .
CCCC(=O)NNC(=O)CCC(=O)NCc1ccccc1 | -8 | 0 | -1 | 2 | -65 | 6 | . | .
Cc1ccc(S(=O)(=O)N2CCOCC2)cc1NC(=O)c1cc(-c2ccccn2)nc2ccccc12 | 2 | 0 | 6 | -2 | 28 | 2 | . | .
COc1ccc(/C=N/OC(=O)Nc2ccccc2OC)cc1 | -3 | 0 | 0 | -4 | -10 | 97* | -64 | 6
CCCC[n+]1c(C)sc2cc(OC)ccc21 | 18 | 0 | -4 | . | -45 | 65* | 66* | -2
CCOC(=O)CC1=NN(c2ccccc2)C(=O)/C1=C\c1ccc(N(C)C)cc1 | -8 | 0 | 5 | 4 | -1 | -8 | . | .
SMILES | A3G deaminase | aDG glyco up | rCAG binder | ALR inh | PHOSPHO1 block | APOBEC3A inh | APOBEC3A confirm | UDG A3A counter
CCCn1c(=O)c2ccccc2n2c(SCC(=O)c3ccccc3)nnc12 | 0 | 0 | 2 | 2 | -3 | -6 | . | .
C/C(=N/NC(=O)C(=O)N/N=C(/C)c1ccccc1)c1ccccc1 | -7 | . | -4 | 17 | 52 | -1 | . | .
Cc1c(O)nc(SCC(=O)Nc2nccs2)n(-c2ccccc2F)c1=O | -3 | 0 | -2 | 99* | 8 | -1 | . | .
COc1ccccc1N(CC(=O)Nc1ccc2c(c1)OCO2)S(=O)(=O)c1ccccc1 | 17 | 1 | -7 | 1 | 92* | 49* | 64* | -4
Cc1ccc(OCc2n[nH]c(=S)n2N)cc1C | 9 | 0 | -2 | . | -5 | 4 | . | .
COc1cc(C(=O)N=c2sccn2C)c([N+](=O)[O-])cc1OC | 10 | 0 | -1 | -17 | -1 | 53* | 6 | .
O=C(CCl)NC1CCCCN(Cc2ccc(OC(F)(F)F)cc2)C1=O (configuration not stated) | . | . | 1 | . | . | . | . | .
CCC(=O)Nc1cccc(-c2nnc(SCC(=O)NCc3ccco3)n2C)c1 | 21 | 0 | -3 | -4 | -71 | 46* | 68* | 3
CCn1cc(-c2ccnc3cc(C(=O)O)nn23)c(C)n1 | -2 | 0 | 2 | -1 | 20 | -1 | . | .
CC(c1ccccc1)C1OCC(C[N+]2(C)CCCCC2)O1 (configuration not stated) | 15 | 0 | -5 | -1 | -10 | 68* | 66* | 0
COc1cc(N)ccc1-c1cc2ccccc2oc1=O | 0 | 0 | 5 | 60 | 4 | -4 | . | .
CCN(CC)C(=O)CC[C@@H]1CC[C@]2(CCCN(Cc3nccs3)C2)O1 | . | . | 2 | . | . | . | . | .
CC1CCN(C(=O)c2ncn3c2C(=O)NC[C@H]3C)CC1 | . | . | -1 | . | . | . | . | .
COc1cccc(CNC(=O)[C@H]2CCCN2C(=O)C2CCCN2C(=O)c2ccc(OC)c(F)c2)c1 (some centres not stated) | . | . | -1 | . | . | . | . | .
COc1ccc(N(CC(=O)N2CCCCCC2)S(C)(=O)=O)cc1Cl | -3 | 0 | -6 | 6 | 30 | -2 | . | .
CCOC(=O)C1(CCOc2ccccc2)CCN(Cc2ccc(OC)cc2)CC1 | . | 0 | -8 | . | . | . | . | .
COC(=O)c1cccc(N2C(=O)c3ccccc3S2(=O)=O)c1 | 19 | 0 | 2 | . | 92* | 40* | 1 | .
C=CCC1(CC=C)CCCN1C(=O)c1cc(COc2cncc(Cl)c2)on1 | -2 | 3 | -9 | -13 | 66* | 53* | -10 | 4
N#CCC[C@@H]1CC[C@]2(CCCN(C(=O)C3CCCC3)C2)O1 | . | . | -1 | . | . | . | . | .
CCOc1cc(N2CCOCC2)c(OCC)cc1NC(=O)c1c(C)noc1C | 6 | 0 | -7 | . | . | 43* | 8 | .

Bioassay records: PubChem BioAssay, several laboratories
